Measured values published in PubChem BioAssay AID488969 (Vanderbilt High Throughput Screening Facility, 2010).
The full ranking holds about 110,000 compounds; the median of “z-score” is about -0.1, and the highest 2% start at about 2. The full list was thinned out, with the highest values kept by preference. Active and inactive are the calls of the source.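 The calls were made as follows: active = z-score in the third read window above 3 or below -3; inactive = the rest.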

molecular target: Metabotropic glutamate receptor 8 (Rattus norvegicus) (UniProt P70579); assay: rat mGluR8 modulators via GIRK flux, primary screen, cell-based, thallium flux, HTS (AID 488969); settings: HEK293 rat mGluR8, GIRK (G protein-gated inwardly rectifying potassium channel) thallium flux, FluoZin2; at 10 µM; stronger effect = higher value; submaximal glutamate (EC20) added with thallium
Sequence (P70579 whole entry, looked up): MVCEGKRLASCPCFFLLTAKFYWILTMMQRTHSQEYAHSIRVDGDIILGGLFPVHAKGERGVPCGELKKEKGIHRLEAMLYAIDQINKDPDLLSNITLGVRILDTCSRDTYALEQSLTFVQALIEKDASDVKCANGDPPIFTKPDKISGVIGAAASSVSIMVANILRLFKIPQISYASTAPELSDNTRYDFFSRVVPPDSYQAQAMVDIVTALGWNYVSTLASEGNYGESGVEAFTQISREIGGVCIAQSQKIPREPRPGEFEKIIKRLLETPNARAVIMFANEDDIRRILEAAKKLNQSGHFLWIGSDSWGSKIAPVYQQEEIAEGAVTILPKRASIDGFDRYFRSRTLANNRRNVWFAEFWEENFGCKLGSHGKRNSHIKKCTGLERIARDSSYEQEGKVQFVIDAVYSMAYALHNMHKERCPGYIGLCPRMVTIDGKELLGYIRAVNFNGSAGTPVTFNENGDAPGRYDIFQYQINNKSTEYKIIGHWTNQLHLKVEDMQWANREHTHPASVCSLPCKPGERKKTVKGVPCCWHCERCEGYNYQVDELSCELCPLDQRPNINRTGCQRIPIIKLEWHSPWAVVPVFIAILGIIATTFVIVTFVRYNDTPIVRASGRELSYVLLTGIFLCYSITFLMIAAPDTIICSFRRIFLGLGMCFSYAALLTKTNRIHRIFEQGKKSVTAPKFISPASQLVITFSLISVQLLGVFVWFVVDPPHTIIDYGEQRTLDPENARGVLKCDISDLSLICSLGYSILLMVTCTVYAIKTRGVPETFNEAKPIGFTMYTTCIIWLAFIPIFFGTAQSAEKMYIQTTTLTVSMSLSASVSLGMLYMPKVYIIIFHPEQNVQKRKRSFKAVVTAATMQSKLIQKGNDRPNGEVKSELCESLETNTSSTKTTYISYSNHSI

SMILES	z-score
CCCCCn1c(=N)n(CC(O)COc2ccccc2OC)c2ccccc21 (configuration not stated)	-1.11
O=C(N/N=C/c1ccc([N+](=O)[O-])s1)c1ccncc1	-0.428
O=C(CS(=O)CC(=O)N(c1ccccc1)C(C(=O)NC1CCCCC1)c1ccco1)Nc1ccc(F)cc1 (configuration not stated)	-0.245
CC(C)N(CCNC(=O)C1CCN(S(=O)(=O)N2CCOCC2)CC1)Cc1ccccc1	0.267
Cc1cccc(NC(=S)N2CCC(C(=O)c3ccc(F)cc3)CC2)c1C	5.76 (active)
CC(C)CCNC(=O)CSc1nc2ccsc2c(=O)n1NC(=O)c1ccccc1	-0.0204
O=C1c2ccccc2C(=O)N1CCn1c(=O)oc2ccccc21	1.56
CCCCC(=O)Nc1cc(C(=O)NCCc2ccccc2)ccc1Cl	0.145
O=C(c1cc(-c2ccc(Cl)cc2Cl)on1)N1CCN(C(=O)c2ccco2)CC1	0.486
O=c1cc(NS(=O)(=O)c2ccccc2)nc(SCc2ccc(Cl)cc2)[nH]1	0.485
CCOc1ccc(N=CC2=C(O)CC(C)(C)CC2=O)cc1	0.649
CCN(CC)CC(=O)NC12CC3CC(CC(C3)C1)C2	2.42
COc1cccc(C2=NN(C(=O)c3ccccc3)C(O)(C(F)(F)F)C2)c1 (configuration not stated)	2.79
CCc1ccc(NC(=O)CCn2c(=O)oc3ccccc32)cc1	0.0251
S=c1[nH]nc(-c2ccco2)n1/N=C/c1ccc(Br)s1	4.39 (active)
Cc1cc(NCCCN(C)C)n2nc(-c3cccs3)cc2n1	-0.0105
CC(C)c1ccc(OCC(=O)N(Cc2ccccc2)c2ccccn2)cc1	-0.499
O=C1C(=C(c2ccccc2)c2ccccc2)Nc2ccccc21	-1.32
COc1cc(OC)cc(-c2nnc(Nc3nc4c(F)cccc4s3)o2)c1	9.94 (active)
CCN1C(=O)c2ccc(C(=O)NCc3ccccc3)cc2C1=O	-0.278
Cc1ccc(C)c(NC(=S)c2ccccn2)c1	-0.333
CCOc1cc(-c2conc2N)cc(OCC)c1OCC	0.888
COc1ccc(S(=O)(=O)N(C)CC(=O)Nc2ccccc2OC)cc1	-0.484
COc1cc(C(=O)N(Cc2ccco2)Cc2cc3ccccc3[nH]c2=O)cc(OC)c1OC	-0.671

SMILES	z-score
Cc1nc(NC2=NCN(CC3CCCO3)CN2)nc2ccccc12 (configuration not stated)	0.234
Cn1c(=O)c2c(ncn2CC(=O)N/N=C/C(Br)=C/c2ccccc2)n(C)c1=O	0.116
Cc1ccc(C)c(OCC(=O)Nc2nc3ccc([N+](=O)[O-])cc3s2)c1C	2.46
Cc1ccc2nc(-c3ccc(NC(=S)NC(=O)C(C)C)cc3)sc2c1	-0.127
COc1ccccc1C(c1nnnn1C(C)(C)C)N1CCN(Cc2ccncc2)CC1 (configuration not stated)	-0.332
Cc1cc(C(=O)N/N=C/c2cccnc2)c(C)o1	0.000639
O=C(CCCSc1nc2ccccc2[nH]1)NCc1ccc(Cl)cc1	-0.328
CCCN1CCN(C(=O)c2cn(CC(C)C)c(=O)c3cc(OC)c(OC)cc23)CC1	-0.37
COc1ccccc1NC(=O)CNC(=O)c1ccccc1C	0.371
Cc1cc(C)n(-c2ccc(Cl)c(C(=O)Nc3cc(C(F)(F)F)ccc3Cl)n2)n1	0.25
CC(/C=N/n1c(-c2ccc(Cl)cc2)n[nH]c1=S)=C\c1ccco1	6.09 (active)
COC(=O)c1c(NC(=O)CN(c2ccccc2)S(C)(=O)=O)sc2c1CCCC2	0.77
O=C1CC(c2ccccc2)=Nc2ccccc2N1	-0.0288
Cn1c(=O)c2cc(S(=O)(=O)N3CCOCC3)ccc2n(C)c1=O	0.139
CC(=O)/C(=N\Nc1cccc(Cl)c1)Sc1cccc2cccnc12	0.635
CC12CCC(C(=O)N3CCc4ccccc43)(CC1=O)C2(C)C (configuration not stated)	0.155
CC1(C)Cc2nc3sc4c(SCC(=O)NC(c5ccccc5)c5ccccc5)ncnc4c3cc2CO1	0.0674
O=C1CCCCC(=O)c2ccccc2N1	2.21
COc1ccccc1C(=O)Nc1nnc(-c2ccc3c(c2)CCCC3)o1	-0.536
Cc1ccc2nc(-c3ccc(Br)o3)oc(=O)c2c1	-0.0466
Cc1ccc(C(=O)NCCCn2ccnc2)cc1[N+](=O)[O-]	0.161
O=S(=O)(NCCOc1cccc2cccnc12)c1ccc(F)cc1	-0.153
O=C(O)CN1C(=O)C2(OCCCO2)c2ccccc21	0.0511
CCCOc1cccc(C(=O)NC(=S)Nc2cccc(C(F)(F)F)c2)c1	3.57 (active)

SMILES	z-score
O=S(=O)(c1ccc(Cl)cc1)N1CCN(C(=S)Nc2ccc(F)c(Cl)c2)CC1	0.862
CCOC(=O)c1sc(NC(=S)NC(=O)c2ccccc2)c(C(=O)OCC)c1C	0.582
O=C(O)C1CC=CCC1C(=O)NCc1ccc2c(c1)OCO2 (configuration not stated)	-0.618
COc1cccc(OC)c1NC(=O)CN1CCC(NC(=O)c2cccc(F)c2)CC1	-0.0108
COc1cc(C(=O)Nc2nnc(C)s2)cc(OC)c1OC	0.381
NCCCCCc1nnc(SCc2ccccc2Cl)o1	1.74
CCN1C(=O)CC(N2CCC(Nc3ccc(OC)cc3)CC2)C1=O (configuration not stated)	0.0918
Cc1ccc(C(=O)O/N=C\c2ccc(N3CCOCC3)c([N+](=O)[O-])c2)cc1	-0.0662
Cc1cc2cc(OCC(=O)O)ccc2n1C	0.494
COc1ccc2nc(NC(C)=O)sc2c1	-0.0562
COc1ccc(Cc2c[nH]c(=O)[nH]c2=O)cc1	-0.218
COc1ccc(OCC(=O)N/N=C(\C)c2ccc(-n3ccnc3)cc2)cc1	-0.334
CC(Oc1ccc(Cl)cc1Cl)C(=O)NC(=S)N1CCc2ccccc21 (configuration not stated)	12.9 (active)
NC(=S)N=Nc1c(O)n(Cc2ccccc2)c2ccccc12	0.17
O=C(c1ccc(Cl)c([N+](=O)[O-])c1)N(Cc1ccccc1)C1CCS(=O)(=O)C1 (configuration not stated)	2
COc1ccc(/C=N/n2c(=O)[nH]c3c([nH]c4ccc(C)cc43)c2=O)cc1CN1CCOCC1	-0.0345
COC(=O)C1=C(C)NC(=O)/C1=C\c1ccco1	8.73 (active)
CCOC(=O)Cc1csc(NC(=S)NC(=O)c2ccc(Cl)cc2)n1	2.1
CC(C)C(=O)NC(=S)Nc1nnn(C)n1	0.169
COc1ccc(/C=C2\NC(=S)N(CC3CCCO3)C2=O)c(OC)c1C (configuration not stated)	2.32
CN1CCN(/C=N/c2c(C#N)cnn2C)CC1	0.146
O=C(Nc1cccc(-c2nc3ccccc3s2)c1)c1cc(-n2cnnc2)ccc1Cl	-0.00826
Cc1[nH]n(-c2cccc3ccccc23)c(=O)c1/C=N/c1sc2c(c1C#N)CCC2	8.05 (active)
O=C(COc1ccc(Cl)cc1Cl)OCC(=O)N1CCCc2ccccc21	-0.0629
